These results are taken from PubChem BioAssay AID2717 (Broad Institute, 2010).

Several values for one entry are separate records, joined by “and”; a condition that tells them apart may be missing. Equal values may be shown once. The whole screen tested about 300,000 compounds, of which about 3,200 (1.1%) were called active. The full list was thinned out, with actives kept by preference. A number with no mark means an inactive call. No stated cut-off is given here; in the data, active means inhibition above about 75%; inconclusive means no clear call, values can overlap the other calls; inactive means below that; tested in HMLE shEcad cells.

The experiment in a line: growth suppression of cancer stem-like cells – cell-based, luminescence, primary screen (AID 2717). The conditions noted are these: cancer stem cell-like cells viability, at 7.5 µM, hits give high values.
As to `CCc1ccc(-c2nn(-c3ccccc3C)cc2C(=O)N2CCN(C3CCS(=O)(=O)C3)CC2)cc1` (stereo not drawn), the inhibition was -16.1%. With `CCCCNc1c(-c2cccc(Sc3ccc(OC)cc3)c2)nc2ccccn12` the figure was 78% (active); with `COc1ccc(CCNc2nc(-c3cccc(NC(C)=O)c3)cs2)cc1OC`, -2.96%; with `COc1cccc2sc3cc(NCC[C@@H]4CCCN4C)ccc3c(=O)c12`, 6.75%. To `Cc1cc(NC(=O)CSc2ncc(C(F)(F)F)cc2Cl)no1` belongs -11.1%; to `COc1ccc(-c2nn(-c3ccccc3)cc2/C=N/Nc2ccccn2)cc1OC`, 10.5%; to `COc1cc(OC)cc(-c2c(-c3cccs3)c3cc(-c4ccc(OC)cc4F)ccc3n2C)c1`, -6.57%.

For `CC(=O)C(CC(=O)N1CCCC1)C(=O)Nc1ccc(Cl)cc1` (stereo not drawn), the inhibition was -5.74%. As to `CC(C)c1ccc2c(c1)c(SC(C)(C)C)c(CC(C)(C)C(=O)O)n2Cc1ccc(Cl)cc1`, the inhibition was 104% (active) and 102% (active). To `Oc1ccccc1CN1CCN(C(c2ccccc2)c2ccccc2)CC1` belongs 28.7%. With `O=C(CC1NCCNC1=O)Nc1ccc(Oc2ccccc2)cc1` (stereo not drawn) the figure was 52.9%; with `O=C(N/N=C/c1cccc([N+](=O)[O-])c1)c1ccncc1`, 0.983%; with `O=C(NNC(=O)c1cccc(S(=O)(=O)Nc2ccc(Cl)cc2)c1)c1ccc(=O)[nH]c1`, -9.6%.

Consider `COc1cc(/C=N/O)cc(Br)c1OS(=O)(=O)c1ccc(C)cc1`, for which the inhibition was -11.5%. To `NC(=O)CC(NC(=O)Cc1cccc2ccccc12)c1ccc(NCc2cc(F)ccc2F)c([N+](=O)[O-])c1` (stereo not drawn) belongs 4.74%; to `CC(C)(c1ccccc1)c1ccc(OCCN2CCCC2)cc1`, 91.2% (active). To `O=C(CN1C(=O)NC2(CCOc3ccccc32)C1=O)Nc1cccc([N+](=O)[O-])c1` (stereo not drawn) belongs 0.94%; to `Clc1cccc(N=C2NN=C(c3ccc4c(c3)OCCO4)CS2)c1`, 17.2%; to `COc1ccc(OC)c(NC(=O)COC(=O)Cc2ccsc2)c1`, -8.27%.

In the case of `CCCc1cc(=O)[nH]c(SCC(=O)c2cc(C)n(CCC)c2C)n1`, the inhibition is -3.32%.

As for `O=C(CCNC(=O)c1ccc(Br)cc1)NCC(c1ccco1)N1CCCCC1` (stereo not drawn), the inhibition is -10.9%. With `CCc1cc2c(N3CCN(c4nnc(CC)s4)CC3)ncnc2s1` the figure was 1.61%; with `CCN(CC)c1ccc(/C=N/NC(=O)c2cnccn2)c(O)c1`, 102% (active); with `COc1cccc(/C=C2\C=C(c3ccc(C)cc3)OC2=O)c1OC(C)=O`, -0.631%. In the case of `COc1ccc2sc(-c3ccccc3OC)c(-c3ccc(OCCN4CCCC4)cc3)c2c1`, the inhibition is 105% (active). As for `O=C(N/N=C/c1ccc(O)c2ccccc12)c1cccnc1`, the inhibition was 8.51%. To `CC(C)(c1ccccc1)c1ccc(OCCN)cc1` belongs 37%; to `Cc1csc(NC(=S)Nc2cccc(Cl)c2)n1`, 78.6% (active); to `Cn1c(N)c(C(=O)COC(=O)c2cccc(S(=O)(=O)N3CCOCC3)c2)c(=O)n(C)c1=O`, 8.64%.

With `COc1cc(/C=C/C(=O)OCC(=O)NCCCc2ccccc2)ccc1O`, the inhibition was 14.6%. With `CCCCCCSc1ccc(-c2nc3ccc(Cl)cn3c2NCc2ccccc2)cc1`, the inhibition was 61.1%. Regarding `O=C(COC(=O)c1ccccc1C(=O)N1CCN(c2ccccc2)CC1)NCc1ccccc1`, the inhibition is -12.2%. To `Cc1ccc(-n2[nH]c(C)c(/C=N/NC(=O)c3cccc([N+](=O)[O-])c3)c2=O)cc1C` belongs 104% (active). On to `Cc1cc(C)c(NC(=O)C[N+](C)(C)CC(O)COc2cccc3ccccc23)c(C)c1` (stereo not drawn), for which the inhibition is -3.82%. With `COc1ccc2c(c1OC)C(=O)OC2Nc1nc(-c2ccccc2)cs1` (stereo not drawn) the figure was 126% (active).

On to `COc1ccc(Cc2nc(-c3ccccn3)no2)cc1OC`, for which the inhibition was -15.9%.

Turning to `COC(=O)Cc1ccc(Oc2ncc(C(F)(F)F)cc2Cl)cc1`, the inhibition is -10.7%. On to `COc1ccc(Br)cc1C(=O)NC(=S)Nc1cc(-c2nc3ccccc3[nH]2)ccc1C`, for which the inhibition was 86.6% (active). Regarding `Cc1ccc(NNC(=O)c2cccs2)cc1Cl`, the inhibition was 90.5% (active). Regarding `COc1ccc(NC(=O)CNc2cc(S(=O)(=O)N3CCOCC3)ccc2N2CCOCC2)c(OC)c1`, the inhibition is 6.36%. To `S=c1[nH]nc(-c2cccnc2)n1/N=C/C(Cl)=C\c1ccccc1` belongs 8.61%; to `CN1CCN(C2Cc3ccc(Cl)cc3Sc3ccc(F)cc32)CC1` (stereo not drawn), 101% (active); to `CCCc1cc(=O)[nH]c(SCC(=O)Nc2ccc(S(=O)(=O)N3CCCC3)cc2)n1`, 15.6%. For the compound `CN(CCc1ccccc1)C(=O)c1cccc(NC(=O)Cc2ccc([N+](=O)[O-])cc2)c1`, the inhibition is -6.88%. With `C=CC[C@@H](CC(=O)N[C@H](CO)Cc1ccccc1)C(=O)N[C@H](C)COC(=O)[C@@H](CC=C)Cc1ccc(F)cc1` the figure was -14.7%. Regarding `CCCNC(=O)c1c(N)n(-c2ccc(S(N)(=O)=O)cc2)c2nc3ccccc3nc12`, the inhibition was 0.593%. To `O=C(CS(=O)(=O)c1cn(Cc2cccc(F)c2)c2ccccc12)N1CCCCC1` belongs -3.16%; to `O=C(COC(=O)c1c2c(nc3ccccc13)/C(=C\c1cccs1)CCC2)Nc1ccccc1Cl`, 73.5%. On to `COCCn1c(C)cc(C(=O)CN2c3cccc4cccc(c34)S2(=O)=O)c1C`, for which the inhibition is 12.1%.

Consider `CCCCOc1ccc(C(=O)NCC(=O)OCC(=O)c2c(N)n(C)c(=O)n(C)c2=O)cc1`, for which the inhibition is 11.8%.

In the case of `O=C(Cn1cnc2ccccc2c1=O)NNC(=O)c1ccccc1F`, the inhibition was -14%. To `CCc1ccc(-c2nn(-c3ccccc3)cc2CSC(=N)N)cc1` belongs 118% (active); to `C[C@@H](CN1CCC[C@H]1CN1C(N)=NC[C@@H]1Cc1ccccc1)N1C[C@@H](Cc2ccccc2)N(CCCC2CCCC2)C1=N`, 1.15%.

Consider `CCCc1cc(=O)[nH]c(SCC(=O)c2c(N)n(CC(C)C)c(=O)n(C)c2=O)n1`, for which the inhibition is 83.8% (active).

With `CCCCn1c(N)c(N(CCOC)C(=O)CSCC(=O)Nc2cccc(C)c2)c(=O)[nH]c1=O`, the inhibition was -17.7%.

On to `COc1ccc(-c2c(C#Cc3ccccc3)c3ccccc3n2C)cc1`, for which the inhibition is 3.8%.

For the compound `O=C(COC(=O)c1cccnc1Cl)NC12CC3CC(CC(C3)C1)C2`, the inhibition is -4.72%. `CCc1nc2sc(C(=O)O)c(N)c2c2c1CCCC2`: the inhibition was 5.22%.
